1 compound from the supplement of paper PMC11732987, “Enantioselective OTUD7B fragment discovery through chemoproteomics screening and high-throughput optimisation” (Communications Chemistry, 2025) can be followed below.

Unmarked numbers belong to inactive results.

Holding throughout (experiment): log2 ratio of Biotin-Ahx-Ub-VS probe labelling (fragment/DMSO); higher = less target engagement (more negative = stronger competition), active = hit call of the paper (q ≤ 0.05, log2 ratio ≤ -1)
Conditions in all cases: compound concentration: 200 uM; treatment time: 3 h

Assay [1] concerns the target T1, OTUD6B (UniProt Q8N6M0).
T1 sequence (whole entry): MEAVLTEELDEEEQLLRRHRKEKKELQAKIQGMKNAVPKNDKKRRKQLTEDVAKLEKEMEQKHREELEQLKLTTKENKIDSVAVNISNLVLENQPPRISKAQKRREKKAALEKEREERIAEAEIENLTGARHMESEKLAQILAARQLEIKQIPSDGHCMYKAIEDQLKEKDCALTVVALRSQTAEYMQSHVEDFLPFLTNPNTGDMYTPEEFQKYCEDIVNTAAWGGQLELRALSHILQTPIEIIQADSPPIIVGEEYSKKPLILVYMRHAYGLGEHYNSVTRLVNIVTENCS
The procedure, abridged: (§1)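 Using Biotin-Ahx-Ub-VS at 0.5 µM final for 1 h, DUBs were labelled in HEK293T lysate (495 µg per sample) that had first been treated in triplicate with fragment at 200 µM or vehicle for 3 h. NeutrAvidin enrichment, LysC and trypsin digestion and diaPASEF LC-MS/MS followed. Spectronaut label-free quantities were global-median-normalised. Values are average log2 fragment/vehicle ratios by unpaired t-test, using proteins with ≥2 unique peptides.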

The target in assay [2] is T2, OTUD7B (UniProt Q6GQQ9).
T2 sequence (whole entry): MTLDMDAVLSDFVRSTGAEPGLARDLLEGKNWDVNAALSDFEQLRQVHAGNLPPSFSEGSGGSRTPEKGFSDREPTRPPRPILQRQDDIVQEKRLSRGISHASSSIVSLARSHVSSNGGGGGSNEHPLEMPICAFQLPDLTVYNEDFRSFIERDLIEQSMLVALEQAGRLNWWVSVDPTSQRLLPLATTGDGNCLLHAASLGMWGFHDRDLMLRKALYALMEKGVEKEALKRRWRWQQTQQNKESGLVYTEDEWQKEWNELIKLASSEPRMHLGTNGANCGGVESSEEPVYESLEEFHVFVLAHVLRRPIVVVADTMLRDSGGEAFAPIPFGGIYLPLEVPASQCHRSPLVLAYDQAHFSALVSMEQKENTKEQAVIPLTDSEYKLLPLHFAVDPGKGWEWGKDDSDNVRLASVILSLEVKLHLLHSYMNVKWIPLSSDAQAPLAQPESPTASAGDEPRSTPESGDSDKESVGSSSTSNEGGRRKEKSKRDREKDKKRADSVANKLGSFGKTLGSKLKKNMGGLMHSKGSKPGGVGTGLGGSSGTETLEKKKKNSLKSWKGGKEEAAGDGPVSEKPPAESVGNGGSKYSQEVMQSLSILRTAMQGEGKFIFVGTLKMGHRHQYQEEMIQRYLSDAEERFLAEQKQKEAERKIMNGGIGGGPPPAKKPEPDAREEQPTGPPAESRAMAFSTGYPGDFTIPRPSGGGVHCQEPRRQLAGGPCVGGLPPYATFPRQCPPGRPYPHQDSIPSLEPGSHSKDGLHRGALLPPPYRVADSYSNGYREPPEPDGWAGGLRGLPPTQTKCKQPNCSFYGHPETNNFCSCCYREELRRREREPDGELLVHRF
The procedure, abridged:
as §1

In assay [3] the target is PRPF8 (UniProt Q6P2Q9). The procedure, abridged: as §1
Assay [4] addresses T3, PSMD7 (UniProt P51665).
T3 sequence (whole entry): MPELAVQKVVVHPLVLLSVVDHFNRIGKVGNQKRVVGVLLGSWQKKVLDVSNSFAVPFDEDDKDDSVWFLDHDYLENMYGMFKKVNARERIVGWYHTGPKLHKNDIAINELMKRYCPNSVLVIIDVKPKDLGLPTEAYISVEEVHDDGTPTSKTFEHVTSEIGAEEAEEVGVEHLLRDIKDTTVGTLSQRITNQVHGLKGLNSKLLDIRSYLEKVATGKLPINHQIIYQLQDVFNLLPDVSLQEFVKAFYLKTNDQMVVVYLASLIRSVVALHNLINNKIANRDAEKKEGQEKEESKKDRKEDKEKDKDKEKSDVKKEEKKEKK
The procedure, abridged:
as §1

Assay [5] deals with UCHL1 (UniProt P09936). The procedure, abridged: as §1
In assay [6] the target is T4, UCHL3 (UniProt P15374).
T4 sequence (whole entry): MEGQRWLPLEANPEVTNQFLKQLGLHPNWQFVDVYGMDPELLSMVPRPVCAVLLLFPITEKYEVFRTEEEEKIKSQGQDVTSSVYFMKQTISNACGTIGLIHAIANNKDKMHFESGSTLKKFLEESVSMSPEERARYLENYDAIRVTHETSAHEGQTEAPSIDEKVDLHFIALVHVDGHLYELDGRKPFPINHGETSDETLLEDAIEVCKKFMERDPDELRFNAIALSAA
The procedure, abridged:
as §1

For assay [7], the target named is T5, UCHL5 (UniProt Q9Y5K5).
T5 sequence (whole entry): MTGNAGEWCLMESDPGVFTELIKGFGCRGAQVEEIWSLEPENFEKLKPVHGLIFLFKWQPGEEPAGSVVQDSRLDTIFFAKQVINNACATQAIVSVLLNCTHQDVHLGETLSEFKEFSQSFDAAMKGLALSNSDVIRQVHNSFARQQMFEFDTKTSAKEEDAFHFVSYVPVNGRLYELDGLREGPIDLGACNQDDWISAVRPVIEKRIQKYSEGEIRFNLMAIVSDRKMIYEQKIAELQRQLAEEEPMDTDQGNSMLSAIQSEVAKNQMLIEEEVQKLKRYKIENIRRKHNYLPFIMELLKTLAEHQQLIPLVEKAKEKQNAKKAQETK
The procedure, abridged:
as §1

Assay [8] concerns the target USP10 (UniProt Q14694). The procedure, abridged: as §1
Assay [9] addresses T6, USP15 (UniProt Q9Y4E8).
T6 sequence (whole entry): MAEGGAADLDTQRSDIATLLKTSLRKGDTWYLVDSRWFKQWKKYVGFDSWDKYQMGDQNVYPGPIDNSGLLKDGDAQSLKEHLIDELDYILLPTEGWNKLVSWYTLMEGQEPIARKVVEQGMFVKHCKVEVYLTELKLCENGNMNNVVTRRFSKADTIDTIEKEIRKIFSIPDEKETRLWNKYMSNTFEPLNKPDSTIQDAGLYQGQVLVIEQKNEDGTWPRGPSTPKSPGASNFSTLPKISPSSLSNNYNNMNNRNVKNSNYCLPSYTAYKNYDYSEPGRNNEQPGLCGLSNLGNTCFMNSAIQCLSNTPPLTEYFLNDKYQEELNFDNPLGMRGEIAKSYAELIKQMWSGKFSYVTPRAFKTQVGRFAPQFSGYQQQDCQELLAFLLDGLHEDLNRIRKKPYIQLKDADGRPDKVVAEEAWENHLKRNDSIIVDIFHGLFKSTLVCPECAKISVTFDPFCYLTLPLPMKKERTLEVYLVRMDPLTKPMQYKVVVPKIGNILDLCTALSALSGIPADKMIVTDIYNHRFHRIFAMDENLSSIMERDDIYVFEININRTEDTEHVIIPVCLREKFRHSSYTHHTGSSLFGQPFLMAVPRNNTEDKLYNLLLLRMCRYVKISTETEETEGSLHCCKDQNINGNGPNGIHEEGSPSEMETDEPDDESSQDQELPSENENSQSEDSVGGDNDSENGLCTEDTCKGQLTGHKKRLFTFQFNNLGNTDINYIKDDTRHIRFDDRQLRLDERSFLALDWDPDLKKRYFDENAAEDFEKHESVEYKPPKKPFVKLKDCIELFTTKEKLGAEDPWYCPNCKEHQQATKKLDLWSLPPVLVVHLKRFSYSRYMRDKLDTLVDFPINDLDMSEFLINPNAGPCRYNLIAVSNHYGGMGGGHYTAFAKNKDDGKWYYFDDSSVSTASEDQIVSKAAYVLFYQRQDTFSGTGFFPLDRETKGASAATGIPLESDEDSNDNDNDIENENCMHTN
The procedure, abridged:
as §1

For assay [10], the target named is USP16 (UniProt Q9Y5T5). The procedure, abridged: as §1
Sequence of USP16 (Q9Y5T5 whole entry, looked up): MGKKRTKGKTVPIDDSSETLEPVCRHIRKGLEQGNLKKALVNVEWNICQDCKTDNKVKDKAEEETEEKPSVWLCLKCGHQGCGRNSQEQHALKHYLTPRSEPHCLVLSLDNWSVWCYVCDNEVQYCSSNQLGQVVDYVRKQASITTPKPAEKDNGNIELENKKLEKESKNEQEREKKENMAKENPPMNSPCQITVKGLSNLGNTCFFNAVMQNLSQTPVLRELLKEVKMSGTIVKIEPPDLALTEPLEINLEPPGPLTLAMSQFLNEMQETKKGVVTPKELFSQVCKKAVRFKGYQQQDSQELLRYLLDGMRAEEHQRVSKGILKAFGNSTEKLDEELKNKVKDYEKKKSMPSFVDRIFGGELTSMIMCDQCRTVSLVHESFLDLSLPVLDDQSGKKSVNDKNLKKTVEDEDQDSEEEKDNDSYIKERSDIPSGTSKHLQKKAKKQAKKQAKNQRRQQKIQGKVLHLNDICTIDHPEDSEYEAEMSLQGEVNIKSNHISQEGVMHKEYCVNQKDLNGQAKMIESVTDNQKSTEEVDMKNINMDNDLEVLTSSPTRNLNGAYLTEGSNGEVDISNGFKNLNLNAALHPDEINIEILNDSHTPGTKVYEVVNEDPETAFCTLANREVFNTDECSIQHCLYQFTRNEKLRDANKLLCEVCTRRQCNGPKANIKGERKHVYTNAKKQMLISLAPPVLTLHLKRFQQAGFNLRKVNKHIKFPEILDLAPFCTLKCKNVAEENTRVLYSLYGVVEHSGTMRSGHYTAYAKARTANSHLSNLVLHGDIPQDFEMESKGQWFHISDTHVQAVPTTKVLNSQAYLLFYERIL

Sequence of USP10 (Q14694 whole entry): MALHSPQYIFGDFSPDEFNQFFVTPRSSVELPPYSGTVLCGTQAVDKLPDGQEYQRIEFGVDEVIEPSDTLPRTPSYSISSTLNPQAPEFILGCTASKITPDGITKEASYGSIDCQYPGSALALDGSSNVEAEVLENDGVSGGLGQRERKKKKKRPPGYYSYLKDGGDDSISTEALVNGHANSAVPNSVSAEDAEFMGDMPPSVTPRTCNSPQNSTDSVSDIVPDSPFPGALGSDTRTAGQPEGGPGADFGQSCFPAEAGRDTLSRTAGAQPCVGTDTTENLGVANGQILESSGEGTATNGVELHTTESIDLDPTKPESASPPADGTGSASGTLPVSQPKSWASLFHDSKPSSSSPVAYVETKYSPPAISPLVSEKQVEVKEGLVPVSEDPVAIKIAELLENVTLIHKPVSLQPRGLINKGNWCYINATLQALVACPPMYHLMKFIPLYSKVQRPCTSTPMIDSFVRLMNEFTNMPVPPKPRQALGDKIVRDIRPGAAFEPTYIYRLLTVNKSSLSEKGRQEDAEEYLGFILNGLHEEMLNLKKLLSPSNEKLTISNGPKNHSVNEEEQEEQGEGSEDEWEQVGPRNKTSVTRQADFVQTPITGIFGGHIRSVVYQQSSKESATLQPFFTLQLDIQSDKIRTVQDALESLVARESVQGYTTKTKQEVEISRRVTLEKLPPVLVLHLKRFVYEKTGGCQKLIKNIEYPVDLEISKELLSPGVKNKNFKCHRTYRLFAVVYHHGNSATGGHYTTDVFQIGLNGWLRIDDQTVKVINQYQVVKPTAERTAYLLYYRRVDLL
Sequence of UCHL1 (P09936 whole entry, looked up): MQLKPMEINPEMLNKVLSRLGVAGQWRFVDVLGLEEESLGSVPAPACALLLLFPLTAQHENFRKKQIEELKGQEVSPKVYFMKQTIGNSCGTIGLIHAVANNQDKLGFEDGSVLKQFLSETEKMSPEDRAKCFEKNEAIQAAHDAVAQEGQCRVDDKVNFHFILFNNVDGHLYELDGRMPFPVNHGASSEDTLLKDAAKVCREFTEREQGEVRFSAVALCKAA

Take `O=C(CCl)N1CCc2sccc2C1`: the “log2 ratio of Biotin-Ahx-Ub-VS probe labelling” value is -0.251 in assay [1]; -1.08 (active) in assay [2]; 0.249 in assay [3]; -0.000885 in assay [4]; -1.18 (active) in assay [5]; -0.458 in assay [6]. Moreover, the “log2 ratio of Biotin-Ahx-Ub-VS probe labelling” value in assay [7] was -0.259; in [8] it was -0.16; in assay [9], -0.737; in assay [10], -0.278.
